PubChem BioAssay AID1159580 (chemical genetic matrix, 2015)
“And” between values parts separate entries of the source, which are not always exact repeats. Equal values may be shown once. Hit rate of the full screen: of about 5,500 compounds, about 2,000 (36%) were called active. About 18% were inconclusive and are not listed. Cut-off read from the data, not from the text of the source: active = normalized growth mostly below about 0.91 (no sharp cut-off); inconclusive = no clear call, values can overlap the other calls; inactive = mostly above about 0.92. This is one part of the list.

Assay: chemical genetic growth profiling, strain panel (AID 1159580);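 note: tested at 20 µM; growth read once vehicle control cultures reached saturation at 30 °C; 1 = growth at the plate median or of vehicle wells; lower values mean less growth of the strain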
Conditions: S. cerevisiae deletion strains, growth OD

Measured: normalized growth

CC1(C)O[C@@H]2CC3C4C[C@H](F)C5=CC(=O)CC[C@]5(C)C4[C@@H](O)C[C@]3(C)[C@]2(C(=O)CO)O1 (stereo partly specified)
inactive: locus YAL013W, strain DEP1, hits give low values 1.02 | locus YAL021C, strain ccr4, hits give low values 0.971 | locus YAL026C, strain drs2, hits give low values 1.01 | locus YAL030W, strain snc1, hits give low values 1.01 | locus YBL061C, strain skt5, hits give low values 1.01 | locus YBR009C, strain hhf1, hits give low values 1 | locus YBR021W, strain FUR4, hits give low values 1.02 | locus YBR023C, strain chs3, hits give low values 1 | locus YBR171W, strain sec66, hits give low values 1.01 | locus YBR229C, strain ROT2, hits give low values 1.01 | locus YBR231C, strain swc5, hits give low values 1 | locus YBR279W, strain paf1, hits give low values 0.994 | locus YCL011C, strain gbp2, hits give low values 1 | locus YCL016C, strain dcc1, hits give low values 0.992 | locus YCL029C, strain bik1, hits give low values 1.01 | locus YCL069W, strain vba3, hits give low values 1 | locus YCR088W, strain abp1, hits give low values 1.01 | locus YDL005C, strain med2, hits give low values 1.03 | locus YDL035C, strain GPR1, hits give low values 1.01 | locus YDL040C, strain nat1, hits give low values 1.01 | locus YDL074C, strain BRE1, hits give low values 1.04 | locus YDL101C, strain DUN1, hits give low values 1.02 | locus YDL134C, strain PPH21, hits give low values 1.01 | locus YDL185W, strain tfp1, hits give low values 1.01 | locus YDL192W, strain arf1, hits give low values 1.01 | locus YDR001C, strain nth1, hits give low values 1 | locus YDR069C, strain doa4, hits give low values 1.01 | locus YDR101C, strain arx1, hits give low values 0.998 | locus YDR137W, strain rgp1, hits give low values 0.995 | locus YDR150W, strain NUM1, hits give low values 1.03 | locus YDR159W, strain sac3, hits give low values 0.939 | locus YDR162C, strain NBP2, hits give low values 1.03 | locus YDR195W, strain ref2 0.991 | locus YDR297W, strain sur2, hits give low values 1.01 | locus YDR318W, strain mcm21, hits give low values 0.999 | locus YDR334W, strain swr1, hits give low values 1.01 | locus YDR335W, strain msn5, hits give low values 1 | locus YDR388W, hits give low values 1.01 | locus YDR392W, strain spt3, hits give low values 0.931 | locus YDR502C, strain sam2, hits give low values 1 | locus YEL003W, strain gim4, hits give low values 0.999 | locus YEL037C, strain rad23, hits give low values 1.01 | locus YEL061C, strain CIN8 (second series), hits give low values 1.01 | locus YEL061C, strain CIN8, hits give low values 1.01 | locus YER015W, strain faa2, hits give low values 1.01 | locus YER016W, strain bim1, hits give low values 1 | locus YER110C, hits give low values 0.998 | locus YER111C, strain swi4, hits give low values 1 | locus YER155C, strain BEM2 (second series), hits give low values 1.03 | locus YER155C, strain BEM2, hits give low values 1 | locus YER167W, strain BCK2, hits give low values 1.01 | locus YFR010W, strain ubp6, hits give low values 1.01 | locus YGL078C, strain dbp3, hits give low values 0.995 | locus YGL086W, strain mad1, hits give low values 1 | locus YGL167C, strain pmr1, hits give low values 0.996 | locus YGL173C, strain kem1, hits give low values 1.02 | locus YGL227W, strain vid30, hits give low values 1 | locus YGL240W, strain doc1, hits give low values 1 | locus YGL248W, strain PDE1, hits give low values 1.01 | locus YGL253W, strain hxk2, hits give low values 1 | locus YGR078C, strain PAC10, hits give low values 1.02 | locus YGR135W, strain pre9, hits give low values 1 | locus YGR229C, strain SMI1, hits give low values 1.02 | locus YGR252W, strain gcn5, hits give low values 0.983 | locus YHR013C, strain ard1, hits give low values 0.994 | locus YHR027C, strain rpn1, hits give low values 1.02 | locus YHR030C, strain SLT2, hits give low values 1 and 1.02 | locus YHR079C, strain IRE1 (second series), hits give low values 0.999 | locus YHR079C, strain IRE1, hits give low values 1.03 | locus YHR094C, strain hxt1, hits give low values 1.01 | locus YHR129C, strain ARP1, hits give low values 1.01 | locus YHR142W, strain chs7, hits give low values 1 | locus YHR200W, strain rpn10, hits give low values 1.01 | locus YIL066C, strain RNR3, hits give low values 1 | locus YIL073C, strain SPO22, hits give low values 1.01 | locus YIL125W, strain kgd1, hits give low values 0.995 | locus YIR030C, strain dcg1, hits give low values 1.01 | locus YJL092W, strain hpr5, hits give low values 1.02 | locus YJL095W, strain BCK1 (second series), hits give low values 1.01 | locus YJL095W, strain BCK1, hits give low values 0.999 and 1.02 | locus YJL115W, strain asf1, hits give low values 1.01 | locus YJL129C, strain trk1, hits give low values 1.02 | locus YJL134W, strain LCB3, hits give low values 1.01 | locus YJL154C, strain vps35, hits give low values 1.01 | locus YJL164C, strain tpk1, hits give low values 0.982 | locus YJL166W, strain qcr8, hits give low values 1.01 | locus YJL168C, strain set2, hits give low values 1.01 | locus YJL187C, strain SWE1 (second series), hits give low values 1.01 | locus YJL187C, strain SWE1, hits give low values 1.01 | locus YJR043C, strain POL32, hits give low values 0.994 | locus YJR066W, strain TOR1, hits give low values 0.957
